# Results as given in PubChem BioAssay (EPA / NIEHS).
# Records with an inconclusive call do not appear. Calls of active or inactive are those of the source. Rule for the calls: active = hit-call score of the fitted dose curve at least 0.9, where 1 is the maximum; inconclusive = response in the unintended direction; inactive = score below 0.9.
# Biological target: human Vitamin D Receptor (VDR), VDR (gene 7421) (UniProt P11473)
# Assay: ATG_VDR_TRANS: Attagene TRANS-FACTORIAL HepG2 Assay for human Vitamin D Receptor (VDR) (AID 2283022)
# Summary of the method: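 Steps: transfect HepG2 with GAL4-UAS-driven reporter constructs; dose compounds 24 h; isolate RNA, reverse-transcribe, PCR-amplify with 6-FAM-labelled primer extension and HpaI digestion; quantify fragments by capillary electrophoresis relative to DMSO.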
# Chain of human Vitamin D Receptor (VDR), VDR (gene 7421) (P11473 whole entry, looked up): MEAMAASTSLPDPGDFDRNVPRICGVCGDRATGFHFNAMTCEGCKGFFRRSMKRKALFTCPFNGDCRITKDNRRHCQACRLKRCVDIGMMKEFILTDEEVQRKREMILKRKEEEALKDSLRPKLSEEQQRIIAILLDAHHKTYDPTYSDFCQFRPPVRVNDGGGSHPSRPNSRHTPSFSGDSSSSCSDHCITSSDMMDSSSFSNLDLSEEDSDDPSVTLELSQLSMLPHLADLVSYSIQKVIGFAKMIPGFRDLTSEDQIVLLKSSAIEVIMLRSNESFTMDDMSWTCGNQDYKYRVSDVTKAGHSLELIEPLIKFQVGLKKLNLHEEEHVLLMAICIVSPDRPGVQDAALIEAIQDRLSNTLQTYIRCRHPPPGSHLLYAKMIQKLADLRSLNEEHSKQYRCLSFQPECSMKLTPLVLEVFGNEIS
row,SMILES,outcome
1,COCCC(=O)OC,inactive
2,Oc1ccc2c(c1)CCC2,inactive
3,Cc1cc(=O)[nH]c(C(C)C)n1,inactive
4,CCCC(=O)OCC(COC(=O)CCC)OC(=O)CCC,inactive
5,C=C(C)CCCC,inactive
6,CC1=CCC(=O)O1,inactive
7,CO[Si](CCCOCC1CO1)(OC)OC (stereo unspecified),inactive
8,CC(C)=CCCC(C)O (stereo unspecified),inactive
9,OCCC(O)CO (stereo unspecified),inactive
10,C=CCOC(=O)CC(C)C,inactive
11,CCCCCCCCn1sc(Cl)c(Cl)c1=O,inactive
12,Brc1ccccn1,inactive
13,CCCCOC(=O)C(C)O (stereo unspecified),inactive
14,CCOCOCC,inactive
15,CSc1ccc(O)cc1C,inactive
16,Cc1cccc(C)n1,inactive

row,SMILES,outcome
1,O=S(=O)(O)c1ccc(Cl)cc1,inactive
2,O=C(c1ccccc1)c1ccc(Cl)cc1,inactive
3,CC(C)(C)c1cc(Cc2cc(C(C)(C)C)c(O)c(C(C)(C)C)c2)cc(C(C)(C)C)c1O,inactive
4,CCCCCCCCCCCCC[N+](C)(C)Cc1ccccc1,inactive
5,CCCCCCCCCCCC(=O)Cl,inactive
6,CC(C)CC=C(C=O)c1ccccc1,inactive
7,OCCCCl,inactive
8,CN(C)C(C)(C)CO,inactive
9,CCCCOC(=O)[C@H](C)O,inactive
10,CN(N=O)C(=O)N[C@@H]1[C@@H](O)[C@H](O)[C@@H](CO)O[C@@H]1O,inactive
11,Nc1c(Br)cc([N+](=O)[O-])cc1Br,inactive
12,O=C1C=CC(=O)N1c1ccccc1,inactive
13,Cc1ccc2c(c1)OCC(=O)CO2,inactive
14,O=C1c2ccccc2C(=O)c2c(Cl)cccc21,inactive
15,CN1CN(C)CN(C)C1,inactive
